Pol eta inh-1 – blocks human DNA polymerase eta activity | Q9Y253 | recombinant Pol eta, fluorescent DNA replication assay | Potency, µM (doses to about 114 µM), for the others: top-dose activity change, negative = inhibition, actives largely listed as inhibitors | 390,000 compounds, 1.2% hits; also: potency is read from the fitted curve at half-maximal effect; % is scaled to controls: 0 for no effect and ±100 for the full control effect
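Pol eta (10 nM) was preincubated with compounds for 15 min at room temperature, after which fluorescent replication substrate (50 nM final) was added to start the reaction. Fluorescence was read kinetically at 0 and 10 min.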
PI5P4K alpha inh – inhibitors of human PI5P4K alpha; PI5P4Kalpha enzyme, ADP-Glo luminescence, 60 min; hits give low values; 330,000 compounds, 1.2% hits; AID 652105; P48426; max response, %; active = max response of -50% or lower; inconclusive = between -30% and -50%; inactive = -30% or higher; also: value at the top dose of about 77 µM; % is scaled to controls: 0 for no effect and ±100 for the full control effect
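ADP-Glo luminescence end-point after a 60 min room-temperature kinase reaction. PI5P4Kalpha and substrate in HEPES pH 7.4 buffer with EGTA, 0.1% CHAPS and 5% DMSO; ATP at 5 microM final.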
WRN helicase inh – WRN helicase (human) inhibition | AID 651768 | 360,000 compounds, 0.46% hits | WRN helicase unwinding, fluorescent forked duplex, kinetic | Q14191 | Potency, µM (highest dose often 114 µM), for the others: top-dose activity change, negative = inhibition, hits mostly inhibitors; also: potency is read from the fitted curve at half-maximal effect; % is scaled to controls: 0 for no effect and ±100 for the full control effect; nearly all actives have a fitted effect of over 55% in size
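Enzyme (20 nM final) and test compound sit together 15 min at room temperature before substrate addition. Substrate is a single-forked duplex oligonucleotide (100 nM) labelled with fluorophore and quencher, with 2 mM ATP; helicase unwinding raises red fluorescence, read kinetically.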
Pol kappa inh-1 – inhibitors of human DNA polymerase kappa | Q9UBT6 | purified Pol kappa, fluorescent DNA synthesis assay, 10 min | Potency, µM (series often up to 107 µM), inactives show at the top dose activity, negative = inhibition, usual class: inhibitors | 400,000 compounds, 0.53% hits; also: potency is read from the fitted curve at half-maximal effect; % is scaled to controls: 0 for no effect and ±100 for the full control effect
Target sequence (Q9UBT6 whole entry, looked up): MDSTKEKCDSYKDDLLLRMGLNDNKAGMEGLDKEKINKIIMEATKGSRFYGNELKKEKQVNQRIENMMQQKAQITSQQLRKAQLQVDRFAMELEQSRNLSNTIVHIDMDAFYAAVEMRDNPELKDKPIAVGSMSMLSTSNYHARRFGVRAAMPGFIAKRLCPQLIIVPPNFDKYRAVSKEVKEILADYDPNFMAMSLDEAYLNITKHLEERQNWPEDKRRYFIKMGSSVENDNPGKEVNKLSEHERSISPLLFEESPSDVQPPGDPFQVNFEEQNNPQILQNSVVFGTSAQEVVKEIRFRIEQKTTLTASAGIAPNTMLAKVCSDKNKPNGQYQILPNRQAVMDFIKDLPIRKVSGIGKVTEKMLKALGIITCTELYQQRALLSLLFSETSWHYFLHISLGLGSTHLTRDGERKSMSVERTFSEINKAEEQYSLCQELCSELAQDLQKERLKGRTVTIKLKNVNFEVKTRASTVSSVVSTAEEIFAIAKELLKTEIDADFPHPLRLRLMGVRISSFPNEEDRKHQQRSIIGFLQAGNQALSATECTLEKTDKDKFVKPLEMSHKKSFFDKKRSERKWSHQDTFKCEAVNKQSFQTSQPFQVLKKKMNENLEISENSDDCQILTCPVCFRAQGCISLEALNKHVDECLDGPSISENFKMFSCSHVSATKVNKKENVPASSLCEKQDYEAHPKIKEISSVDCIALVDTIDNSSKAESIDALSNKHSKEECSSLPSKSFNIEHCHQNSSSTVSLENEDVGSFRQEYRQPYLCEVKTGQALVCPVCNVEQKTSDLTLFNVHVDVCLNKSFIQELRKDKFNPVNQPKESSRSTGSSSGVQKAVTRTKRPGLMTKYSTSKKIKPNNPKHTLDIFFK
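Readout: fluorescence, taken kinetically at 0 and 10 min. Conditions: 10 nM Pol kappa, 15 min RT compound preincubation, 50 nM substrate final. Controls: enzyme-free buffer wells.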
POLI inh – DNA polymerase iota (human) inhibition; Q9UNA4; Pol iota fluorescent replication assay, 10 min; Potency, µM (highest dose often 115 µM), for inactives: top-dose activity, negative = inhibition, most hits filed as inhibitors; 390,000 compounds, 1% hits; AID 588590; also: potency is read from the fitted curve at half-maximal effect
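Fluorescent replication assay read twice, at 0 min and 10 min after adding 50 nM (final) substrate. Enzyme (10 nM) and compounds were first incubated 15 min at room temperature; enzyme-free buffer wells were negative controls.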
Pol beta inh – blocks human DNA polymerase beta activity; P06746; Pol beta primer extension/strand displacement, fluorescence kinetic; Potency, µM (highest dose often 114 µM), inactives show at the highest dose activity change, negative = inhibition, hits mostly inhibitors; 340,000 compounds, 1.3% hits; AID 485314; also: potency is read from the fitted curve at half-maximal effect; % is scaled to controls: 0 for no effect and ±100 for the full control effect
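Kinetic readout of DNA synthesis with strand displacement by Pol beta. Compound and 10 nM enzyme sit 15 min at room temperature; 50 nM substrate starts the reaction, read immediately and at 10 min.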
GALK inh confirm – galactokinase (human) inhibition, confirmation | Potency, µM (top dose mostly 115 µM), for the others: at the highest dose activity, negative = inhibition, most hits filed as inhibitors | AID 2015 | shares compounds with Pol eta inh-1 | purified GALK, Kinase-Glo ATP depletion luminescence | 150 compounds, 70% hits
GALK redox cs – counter-screen for GALK inhibitors: redox cycling H2O2 generation; shares compounds with Pol eta inh-1; Phenol red-HRP H2O2 redox cycling, absorbance 600 nm; Potency, µM (top dose mostly 115 µM), for inactives: at the highest dose activity change, negative = H2O2 signal, actives largely listed as inhibitors; 150 compounds, 40% hits
HEK293 viability – HEK-293 cytotoxicity, GALK inhibitor secondary. Potency, µM (series often up to 46.1 µM), without a hit: top-dose activity change, negative = cytotoxicity, hits mostly inhibitors. HEK-293 viability, ATP luminescence (CellTiter-Glo), 24/48 h. 170 compounds, 10% hits. shares compounds with Pol eta inh-1; also: potency is read from the fitted curve at half-maximal effect; % is scaled to controls: 0 for no effect and ±100 for the full control effect
Pol kappa inh-2 – confirmation of human DNA polymerase kappa inhibitors | Potency, µM, most hits filed as inhibitors | AID 720501 | shares compounds with Pol eta inh-1 | purified Pol-kappa, fluorescent strand-displacement substrate | 920 compounds, 76% hits; also: potency is read from the fitted curve at half-maximal effect
Pol eta inh-2 – confirmation of human DNA polymerase eta inhibitors | Potency, µM, usual class: inhibitors | Pol eta primer extension, TAMRA/BHQ fluorescence, 10 min | 2,600 compounds, 64% hits | shares compounds with Pol eta inh-1 | AID 720502; also: potency is read from the fitted curve at half-maximal effect
* = called active by the depositor; ? = inconclusive; / = no result given; [ ] = dose if it differs, or a comment. Most compounds without a hit are left out; they make up all but 2.8% or so of the library. Unless noted, calls follow the shape of the dose curve; as a rule, active = well fitted curve in the direction sought with a large enough effect; inconclusive = small, poorly fitted or top-dose-only effect, or another doubt; inactive = no such curve, though single readings can be large; an effect the other way counts as inactive or inconclusive.

SMILES	Pol eta inh-1	PI5P4K alpha inh	WRN helicase inh	Pol kappa inh-1	POLI inh	Pol beta inh	Pol eta inh-2	others
O=C(O)C1CCC(=O)N1C(=O)OCc1ccccc1 (stereo not drawn)	-5%	3	0%	-10%	-13%	9%	/
CC(C)NS(=O)(=O)c1ccc2[nH]c3nc(SCC(=O)Nc4ccc(F)c(F)c4)nnc3c2c1	/	/	/	79µM*	79µM*	/	?
CC(=O)c1ccc(S(=O)(=O)Nc2ccc(C(=O)NCC(c3ccco3)N3CCCC3)cc2)cc1 (stereo not drawn)	20µM*	3	-1%[11.6 µM]	/	/	/	?	Pol kappa inh-2=?
CCN1C(=O)N[C@@H](c2cccs2)C(C(=O)OC)=C1C	1%	0	6%	-16%	-7%	/	/
Cc1ccc(NC(=O)Cn2c(=O)n(-c3ccccc3)c(=O)c3ccc(C(=O)NCc4ccc5c(c4)OCO5)cc32)cc1	-12%	/	/	-2%	4%	0%	/
COCCNC(=S)N(C)[C@H]1C[C@H]2c3cc(N4CCN(C)CC4)ccc3CCN2C(=O)[C@H]1[C@H](C)O	-16%	-5	6%	/	/	/	/
CC(C)(C)NC(=O)C(c1ccc(C#N)cc1)n1c(=O)c(-c2ccccc2)nc2ccccc21 (stereo not drawn)	/	2	-5%	/	/	/	/
O=C1C=CC(=O)N1c1cccc2cccnc12	28µM*	-62*	?	89µM*	?	/	76*	Pol kappa inh-2=?
O=C1CCCC(O)=C1Sc1ccccc1C(=O)O	8.9µM*	-16	-6%[11.6 µM]	?	32µM*	10µM*	60*
O=C(Nc1c(-c2ccccc2)[nH][nH]c1=O)c1ccco1	/	0	2%	/	/	/	/
c1ccc2c(c1)OCC(c1nnc3sc(-c4cnccn4)nn13)O2 (stereo not drawn)	89µM*	/	-18%[57.1 µM]	-22%	?	4%	?
S=c1[nH]nc(-c2ccco2)n1/N=C/C=C/c1ccco1	28µM*	-69*	?	79µM*	11µM*	35µM*	85*
CC(=O)N(\C=C/C=C/C=C1\Sc2ccccc2C1=O)c1ccccc1	79µM*	-66*	?	25µM*	?	20µM*	?	Pol kappa inh-2=75*
Cc1ccc(CC(=O)NCc2nc(-c3cccc(C)c3)no2)cc1	-18%	/	/	-6%	-3%	0%	/
NS(=O)(=O)c1ccc(NC(=S)NNC(=O)c2ccc(Br)o2)cc1	-15%	2	2%	-3%	19%	96%	/	GALK inh confirm=?;GALK redox cs=-2%;HEK293 viability=19%
N#C/C(=C\c1cccnc1)C(=O)Nc1ccccc1	-18%	-8	8%	-8%	81%	-7%	/
Cc1[nH][nH]c(=O)c1C(c1ccc(-c2ccc(Cl)c(C(=O)O)c2)o1)c1c(C)[nH][nH]c1=O	10µM*	-22	?	50µM*	3.2µM*	-25%	60*	GALK inh confirm=?;GALK redox cs=4.7µM*;HEK293 viability=-7%;Pol kappa inh-2=24*
Cc1ccc(NS(=O)(=O)c2cc(NC(=O)C(C)Oc3ccccc3)ccc2C)c(C)c1 (stereo not drawn)	?	-8	-7%	4%	0%	16%	/	GALK inh confirm=-9%;GALK redox cs=9%;HEK293 viability=-11%
O=C(OCC(=O)c1c[nH]c2ccccc12)c1cccc(S(=O)(=O)N2CCCCCC2)c1	-16%	3	-14%	-7%	?	-1%	/
CC(C)(C)c1ccc(-c2nnc(-c3ccccc3NC(=O)c3cccc(C(F)(F)F)c3)o2)cc1	-14%	/	/	2%	11%	29%	/
CC(C)(C)n1ncc2c(=O)n(Cc3cc(Cl)ccc3Cl)cnc21	/	/	/	6%	-8%	/	/
C=CCn1c(SCC(=O)Nc2ccc(N(C)C)cc2)nnc1-c1cccc(C)c1	-9%	-15	-28%	-5%	1%	22%	/
COc1ccc(/C=N\NC(=O)c2ccc([N+](=O)[O-])c(C)c2)cc1COc1ccccc1C(N)=O	-20%	-13	?	-12%	45%	?	/	Pol kappa inh-2=38*
S=c1[nH]nc(-c2n[nH]c3c2CCC3)n1/N=C/C=C/c1ccco1	25µM*	-52*	?	79µM*	?	40µM*	30*
Cc1ccc(N=C2NC(=O)/C(=C/c3cccn3C)S2)cc1	-5%	-26	-4%	-17%	?	-1%	/
SMILES	Pol eta inh-1	PI5P4K alpha inh	WRN helicase inh	Pol kappa inh-1	POLI inh	Pol beta inh	Pol eta inh-2	others
Cc1ccc(/C=C2/SC(=S)N(c3ccc(S(=O)(=O)Nc4nccs4)cc3)C2=O)cc1	40µM*	-68*	?	?	18µM*	?	76*
CCN(CC)CCNS(=O)(=O)c1ccc2[nH]cc(C(=O)O)c(=O)c2c1	22µM*	/	-12%[11.6 µM]	?	?	18µM*	27*
O=C(N/N=C\c1c(O)ccc2ccccc12)c1ccc(O)cc1	-9%	?	-18%	-21%	26%	-3%	/
CCOc1ccccc1NC(=O)CCS(=O)(=O)c1ccc(Br)cc1	18µM*	-14	50µM*	?	18µM*	10µM*	24*
COC(=O)c1cc(OC)c(OC)cc1NC(=O)CN1C(=O)c2ccccc2C1=O	-5%	/	7%	-7%	3%	7%	/
Cc1c(Cl)c([N+](=O)[O-])nn1CC(=O)NC1CCCCC1	-7%	-5	2%	-2%	4%	4%	/
Cc1cccc(Oc2ccccc2NS(=O)(=O)c2ccc(CCC(=O)O)cc2)c1	20µM*	-14	-3%[11.6 µM]	-44%	?	/	85*	Pol kappa inh-2=19*
COc1ccc(-c2nn(CCC(=O)O)cc2/C=C2\SC(N)=NC2=O)cc1	5.6µM*	?	?	79µM*	-18%	9%	27*	Pol kappa inh-2=21*
O/N=C/c1cc(Br)ccc1OCc1ccc(F)cc1	-8%	-1	-6%	-23%	7%	/	/

Assay outcomes deposited in PubChem by National Center for Advancing Translational Sciences (NCATS).
